Assay outcomes from PubChem.
Rows were chosen to be rich in hits. Some 5.6% of all compounds tested hit in one or more screens of this group.
RORgamma inh – qHTS for inhibitors of ROR gamma transcriptional activity | Drosophila S2 Gal4-RORgamma UAS-luciferase reporter, 20 h | 310,000 tested, 5.4% active | Potency, µM (titrated, usually from 53.6 µM), usual class: inhibitors | Nuclear receptor ROR-gamma (Mus musculus), P51450 | AID 2551, 2010; further: nearly all actives have a fitted effect of over 60% in size
Target sequence (P51450 whole entry, looked up, the tested form may be a part): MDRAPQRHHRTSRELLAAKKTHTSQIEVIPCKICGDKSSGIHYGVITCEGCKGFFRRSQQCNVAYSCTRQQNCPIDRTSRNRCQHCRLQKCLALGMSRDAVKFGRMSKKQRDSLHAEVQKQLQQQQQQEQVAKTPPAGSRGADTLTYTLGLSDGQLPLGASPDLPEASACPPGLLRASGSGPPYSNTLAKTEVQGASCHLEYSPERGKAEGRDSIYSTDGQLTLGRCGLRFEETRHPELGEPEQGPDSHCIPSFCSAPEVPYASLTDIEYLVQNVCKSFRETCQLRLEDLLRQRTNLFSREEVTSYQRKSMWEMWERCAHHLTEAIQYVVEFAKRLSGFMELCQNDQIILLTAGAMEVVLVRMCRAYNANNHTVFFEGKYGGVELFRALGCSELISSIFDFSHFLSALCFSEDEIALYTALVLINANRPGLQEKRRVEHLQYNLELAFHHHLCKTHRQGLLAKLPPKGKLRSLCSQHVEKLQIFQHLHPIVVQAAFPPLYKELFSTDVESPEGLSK
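Drosophila Schneider cells stably carrying a metallothionein-driven Gal4 DBD–ROR gamma fusion and a UAS-Photinus luciferase reporter were exposed to compound for 1 hr, then induced with copper sulfate (700 uM final) for 20 hr at ambient temperature before luminescence reading.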
Gal4-VP16 FLuc – VP16 counterscreen qHTS for inhibitors of ROR gamma transcriptional activity | Drosophila S2 Gal4-VP16 UAS-luciferase, luminescence, 20 h | Potency, µM (titrated, usually from 53.6 µM), most hits filed as inhibitors | 310,000 tested, 3.5% active | AID 2546, 2010;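 further: Gal4-VP16 expression switched on by copper sulfate through the metallothionein promoter; nearly all actives have a fitted effect of over 50% in size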
Six1-Eya2 inh – qHTS Assay for Inhibitors of the Six1/Eya2 Interaction | Homeobox protein SIX1 (Homo sapiens) + Protein phosphatase EYA2 (Homo sapiens), … | AlphaScreen GST-Six1/His-Eya2 binding, biochemical; active compounds read low | activity change, % (no concentration beside the values) | 360,000 tested, 0.56% active | AID 651725, 2012; in the data active means activity change below about -65%; inconclusive means mostly about -30% to -63%
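Six1/Eya2 binding was read as AlphaScreen signal after compounds were pinned into GST-Six1 plus His-tagged Eya2 (5X stock 250/500 nM) in pH 8.0 Tris/NaCl/TCEP buffer, beads added, then incubated 1 h, 37 C, dark.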
PKM2 act – qHTS Assay for Activators of Human Muscle isoform 2 Pyruvate Kinase; Pyruvate kinase PKM (Homo sapiens), P14618; 260,000 tested, 0.34% active; purified PKM2, Kinase-Glo ATP luminescence, activation; response scale: 0% is enzyme alone, no compound; Potency, µM (top dose mostly 57.5 µM), most hits filed as activators; further: nearly all actives have a fitted effect of over 55% in size
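Kinase-Glo luminescence reports ATP generated from ADP (0.1 mM) and PEP (0.5 mM) by purified hPK-M2 after 1 h at room temperature, pH 7.2 imidazole buffer; intermediate enzyme activity allows detecting inhibitors and activators.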
CtBP-E1A blk – qHTS Assay for Inhibitors of the CtBP/E1A Interaction. CtBP / adenovirus E1A interaction (AlphaScreen). AlphaScreen GST-E1A/His-CtBP binding, 1536-well; active compounds read low. activity change, % (test concentration not listed). 340,000 tested, 0.49% active. AID 651724, 2012; in the data active means activity change below about -65%; inconclusive means mostly about -30% to -63%
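In 5 uL wells, 23 nL compound meets equimolar GST-E1A and His-CtBP (5X stock 125 nM each) for 2 h, 37 °C. Beads (5X, 50 ug/mL) then 1 h, 37 °C, dark.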
Large screens that a line does not name were inactive. Unless noted, the call rests on the fitted dose curve; in most records, active means well fitted curve in the direction sought with a large enough effect; inconclusive means small, poorly fitted or top-dose-only effect, or another doubt; inactive means no such curve, though single readings can be large; an effect the other way counts as inactive or inconclusive.

O=C(Nc1cccc(Br)c1)c1cccc(OC(=S)N2CCOCC2)c1	RORgamma inh inconclusive
Cn1c(OCc2cccnc2)nc2c1c(=O)n(Cc1ccc(F)cc1)c(=O)n2C	PKM2 act inconclusive
CC(=O)c1cccc(NC(=O)c2ccc3c(=O)n4c(nc3c2)CCCCC4)c1	RORgamma inh 2.51µM, Gal4-VP16 FLuc 5.01µM
CC1(c2ccc(OC(F)F)cc2)NC(=O)N(/N=C/c2c(O)ccc3ccccc23)C1=O (stereo not drawn)	RORgamma inh inconclusive, Gal4-VP16 FLuc 14.1µM
COc1ccc(-n2c(=S)[nH]c3cc(C(=O)N4CCN(c5ccccc5)CC4)ccc3c2=O)c(OC)c1	RORgamma inh inconclusive, Gal4-VP16 FLuc 13µM
O=C(N/N=C/c1cn(-c2cccs2)nc1-c1ccccc1)c1ccccc1Cl	RORgamma inh 3.5µM, Gal4-VP16 FLuc 7.9µM
COc1ccc(CCNC(=O)CSc2cccc3cccnc23)cc1OC	RORgamma inh 1µM, Six1-Eya2 inh inconclusive, CtBP-E1A blk inconclusive
C=CCc1c(NCCO)nc(C)[nH]c1=O	none
COc1ccc(-c2cc(-c3ccc(OC)cc3)[nH]n2)cc1	RORgamma inh 1.26µM, Gal4-VP16 FLuc 2µM
CC1Cc2ccccc2N1C(=O)COC(=O)Cc1ccc(F)cc1 (stereo not drawn)	none (no result: RORgamma inh, Gal4-VP16 FLuc, PKM2 act)
CCOc1ccc(C(C)=O)cc1NC(=O)/C=C\C(=O)O	none
Cc1nc2cc(NC(=O)Nc3nccs3)ccc2n1C	RORgamma inh inconclusive, Gal4-VP16 FLuc 10µM
Cc1cnc(NC(=O)c2cc3c(C)nn(-c4ccccc4)c3s2)s1	RORgamma inh 0.89µM, Gal4-VP16 FLuc 1.1µM
CCCCc1nc2c(c3c1C[C@H](C)OC3)CN(C(=O)N[C@H](C(=O)OC)C(C)C)CC2	none (no result: RORgamma inh, Gal4-VP16 FLuc, Six1-Eya2 inh, CtBP-E1A blk)
COc1ccc(C(C)=O)cc1CSc1nnc(-c2ccc(Cl)cc2)n1-c1ccccc1	RORgamma inh inconclusive, Gal4-VP16 FLuc 16µM
COc1ccc(C)cc1NC(=O)NNC(=O)C1CCC(C(C)(C)C)CC1 (stereo not drawn)	none
C[C@H](NCCC(c1ccccc1)c1ccccc1)c1ccccc1	none (no result: Six1-Eya2 inh, PKM2 act, CtBP-E1A blk)
COc1cccc(C(=O)OCCN2CCOCC2)c1	none (no result: CtBP-E1A blk)
COCC(=O)N(CCc1ccc(OC)c(OC)c1)Cc1nc2ccccc2c(=O)[nH]1	none
CCOc1cc(NC(=S)NCCc2ccccc2)c(OCC)cc1NC(C)=O	RORgamma inh 11.2µM
COCCn1cnc2cc(C)c(C)cc21	RORgamma inh inconclusive
CCOC(=O)c1sc(NC(=O)Nc2ccccc2F)nc1C	RORgamma inh 7.9µM, Gal4-VP16 FLuc 8.9µM
O=C(NCCCN1CCOCC1)/C(=C/c1cccnc1)NC(=O)c1ccccc1	none
COc1cc2c3nnc(-c4ccc(F)cc4)c-3cn(Cc3ccc(F)cc3)c2cc1OC	RORgamma inh inconclusive
c1ccc2c(c1)ncn2-c1ncnc2sc3c(c12)CCCC3	RORgamma inh inconclusive
Cc1cccc(NC(=O)Cc2nc(-c3c[nH]c(C(=O)N4CCCC4)c3)cs2)c1	none (no result: RORgamma inh, Gal4-VP16 FLuc, PKM2 act)
CC(=O)N1CCN(c2nc(CC(C)C)c3c(c2C#N)CCC3)CC1	none
CCC(=O)Nc1ccc(NC(=O)c2cc3ccccc3o2)c(OC)c1	RORgamma inh inconclusive, Gal4-VP16 FLuc inconclusive
CC(=O)c1cccc(NC(=O)CN2C(=O)C(=O)N(Cc3ccco3)C2=O)c1	none (no result: RORgamma inh, Gal4-VP16 FLuc, PKM2 act, CtBP-E1A blk)
CCN(CC)CCNC(=O)Cn1cnc2sc(C)c(S(=O)(=O)N3CC(C)CC(C)C3)c2c1=O (stereo not drawn)	none
COc1cc2c3nnc(-c4ccc(F)cc4)c-3cn(Cc3ccccc3)c2cc1OC	RORgamma inh 11.2µM, Gal4-VP16 FLuc 7.08µM
C=CCn1c(SCc2csc(-c3ccc(C)cc3)n2)nnc1-c1ccccc1OC	RORgamma inh inconclusive, Gal4-VP16 FLuc inconclusive
Cc1cccc(C)c1NC(=S)NC(C)CCc1ccccc1 (stereo not drawn)	RORgamma inh 2.24µM, Gal4-VP16 FLuc 4.47µM
O=C(NC(=S)Nc1ccc(S(=O)(=O)N2CCCCC2)cc1)c1cccs1	RORgamma inh 4.5µM, Gal4-VP16 FLuc inconclusive
C=C1CCC2C(C)(CO)C(O)CCC2(C)C1C/C=C1\C(=O)OCC1O (stereo not drawn)	RORgamma inh 13µM (no result: Six1-Eya2 inh, PKM2 act, CtBP-E1A blk)
